Data published in ChEMBL document CHEMBL1157539, “Thousands of chemical starting points for antimalarial lead identification” (Nature, 2010).

How the values were obtained:
Type in all cases: functional
Plasmodium falciparum [1] = experiment: GSK_TCMDC: Inhibition of Plasmodium falciparum 3D7 in whole red blood cells, using parasite LDH activity as an index of growth. Test compounds present at 2uM
Plasmodium falciparum [2] = experiment: GSK_TCMDC: Inhibition of Plasmodium falciparum Dd2 in whole red blood cells, using parasite LDH activity as an index of growth. Test compounds present at 2uM
HepG2 = experiment: GSK_TCMDC: Percent inhibition of human HepG2 cell line. Test compounds present at 10uM.

| Structure (SMILES) | Inhibition (Plasmodium falciparum [1]) | Inhibition (Plasmodium falciparum [2]) | Inhibition (HepG2) |
| --- | --- | --- | --- |
| Cl.Cn1cc(Br)c(-c2cccc(Nc3ccnc4cc(-c5nccs5)ccc34)c2)n1 | 91% | 32% | 37% |
| O=C(N1CCN(c2cccc(C(F)(F)F)c2)CC1)C(Cl)(Cl)Cl | 89% | 35% | 0% |
| CCc1ccc(C2CCN(CCCCNC(=O)c3ccc(NC(=O)c4ccc(Cl)cc4)cc3)CC2)c(OC)c1 | 100% | 80% | 26% |
| Cl.FC(F)(F)c1cc(CNCCCNc2nc3ccncc3[nH]2)ccc1Cl | 99% | 15% | 11% |
| Cc1ccc(Nc2nc3cc(N(C)c4ccnc(Nc5cccc(CCS(C)(=O)=O)c5)n4)ccc3n2C)cc1.O=C(O)C(F)(F)F | 99% | 73% | 78% |
| O=C(O)C(F)(F)F.O=S(=O)(NCCN1CCCC1)c1cccc(-c2cccc(CNCc3ccccc3)c2)c1 | 97% | 73% | 32% |
| CNCCNCc1ccc(-c2ccc(-c3nc4cccc(C)c4[nH]3)s2)cc1.O=C(O)C(F)(F)F | 97% | 26% | 16% |
| Cl.O=C(/C=C/c1ccc(Cl)c(Cl)c1)N1CCC(CN2CCC(c3c[nH]c4ncccc34)CC2)CC1 | 84% | 20% | 38% |
| CN1C(=C2SC(=Nc3ccc4ncccc4c3)N(Cc3ccccc3)C2=O)Sc2ccc(Cl)cc21 | 99% | 75% | 4% |
| CC(Cc1ccc(Cl)cc1)Nc1nc(NC2CCCC2)nc(N2CCC(C#N)(c3ccccc3)CC2)n1 (stereo unspecified) | 99% | 95% | 15% |
| COc1cccc(CN2CCCC(OC(c3ccccc3)c3ccccc3)C2)c1O.O=C(O)C(F)(F)F (stereo unspecified) | 90% | 73% | 19% |
| COc1cc([N+](=O)[O-])ccc1NC(=O)Nc1ccc(OC(F)(F)F)cc1 | 84% | 72% | 14% |
| Cc1[nH]c(C)c(-c2ccc(-c3ccc(OC(F)(F)F)cc3)nc2)c(=O)c1Br | 97% | 97% | 26% |
| CN1CCN(c2ccnc3ccc(NC(=O)Nc4cccc5c(-c6ccncc6)cccc45)cc23)CC1 | 100% | 100% | 7% |
| CCC(=Cc1cccc([N+](=O)[O-])c1)C(=O)NCC1CCN(c2nc3cc(OC)c(OC)cc3c(=N)[nH]2)CC1.Cl | 100% | 62% | 25% |
| COc1cccc2c1CCN(CCN1CCC(NC(=O)c3ccc(-c4cccc(Cl)c4Cl)cc3)CC1)C2 | 100% | 38% | 47% |
| CC(C)Oc1cc2c(cc1NS(=O)(=O)c1ccc(-c3ccc(Cl)cc3)cc1F)CCN(C)CC2.Cl | 88% | 2% | 29% |
| COc1ccc2nc3cc(Cl)ccc3c(NCCCN3CCNCC3)c2c1.Cl | 100% | 74% | 18% |
| COc1ccc2ncc(C#N)c(CCN3CCC(NCc4cnc5c(c4)OCCO5)CC3)c2n1.Cl | 91% | 24% | 3% |
| COc1ccc(-c2ccc(NC(=O)c3cccc(Cl)c3)cc2)cc1CN1CCCN(C)CC1.O=C(O)C(F)(F)F | 95% | 50% | 48% |
| c1ccc(CSC2=NNC(c3ccccn3)S2)cc1 (stereo unspecified) | 80% | 65% | 6% |

| Structure (SMILES) | Inhibition (Plasmodium falciparum [1]) | Inhibition (Plasmodium falciparum [2]) | Inhibition (HepG2) |
| --- | --- | --- | --- |
| Cc1cc(CN2CCC(C(=O)Nc3ccc(-c4nc5ccccc5[nH]4)cc3)CC2)oc1C | 95% | 9% | 0% |
| O=C(C=Cc1ccc(Cl)c(Cl)c1)NCCCCCN1CCCC(CCCNS(=O)(=O)c2cccc3cccnc23)C1 (stereo unspecified) | 96% | 16% | 37% |
| CCc1c[nH]c2c(N3CCCS3(=O)=O)cc(C(=O)N[C@@H](Cc3ccccc3)[C@H](O)CNC(C)(C)CCCC(C)C)cc12 | 96% | 98% | 13% |
| CC(C)(C)c1ccccc1SC1=C(O)CC2(CCNCC2)OC1=O.Cl | 99% | 0% | 0% |
| O=C(O[C@@H]1CN[C@H](C#Cc2cc3c(Nc4ccc5c(cnn5Cc5ccccc5)c4)ncnc3s2)C1)N1CCCC1 | 99% | 87% | 8% |
| Cl.N#Cc1cccc(NC(=O)Nc2ccc3c(c2)CCN(C2CCC2)CC3)c1 | 91% | 26% | 22% |
| COc1cc(C2=NN(S(=O)(=O)c3c(Cl)cc(Cl)cc3Cl)CCCC2)ccc1Cl | 98% | 97% | 3% |
| COCc1cccc(-c2cc(-c3ccc(S(C)(=O)=O)cc3)cnc2N)c1 | 98% | 88% | 10% |
| Cc1nc(-c2nc(NCCc3c(C)noc3C)ncc2-c2ccsc2)sc1C | 87% | 85% | 12% |
| C=CC[C@@H](C(=O)OCC)[C@@H]1[C@@H](N(CC=C)C(=O)OC(C)(C)C)CCN1C(=O)OCc1ccccc1 | 92% | 68% | 2% |
| COc1ccc(N2C(=O)C3C(C2=O)C2(C)c4ccccc4C3(C)c3ccccc32)c([N+](=O)[O-])c1 (stereo unspecified) | 99% | 54% | 11% |
| COc1cccc(C(=O)Nc2ccc(-c3nc4ccccc4[nH]3)cc2)c1 | 95% | 19% | 28% |
| Cc1noc(C)c1-c1ccc2c(Nc3ccccc3C(C)(C)C)c(C(=O)NCc3ccccc3)cnc2c1.Cl | 99% | 89% | 20% |
| Cc1cccc2nc(-c3cccc(-c4cccc(NC(=O)CCc5c[nH]cn5)c4)c3)[nH]c12 | 100% | 86% | 16% |
| Cc1ccc(C)c(-n2c(SCC(=O)Nc3ccc(C(N)=O)cc3)nnc2-c2cccc(Cl)c2)c1 | 92% | 91% | 6% |
| O=c1cc(NCCCNCc2ccccc2-c2ccccc2)[nH]c2ccccc12 | 88% | 46% | 0% |
| CCOc1c(CCNCCCCNCCc2ccc3ccccc3c2OCC)ccc2ccccc12.CS(=O)(=O)O | 94% | 87% | 100% |
| COc1ccc(NC(=O)Nc2ccc(-c3ccccc3)cc2)cc1Cn1nc(Cl)c(N2CCCNCC2)cc1=O.O=C(O)C(F)(F)F | 100% | 84% | 18% |
| N#Cc1cc([N+](=O)[O-])ccc1-n1nc(C(N)=O)n(Cc2cccc(F)c2)c1=S | 100% | 100% | 6% |
| Cc1ccc2[nH]c(Nc3ccc(Nc4nc5cc(C)ccc5[nH]4)c(C)c3)nc2c1 | 99% | 94% | 12% |
| CN1CCN(CC(=O)Nc2ccc(-c3cccc(-c4nc5cc(C(F)(F)F)ccc5[nH]4)c3)cc2)CC1 | 100% | 93% | 45% |

| Structure (SMILES) | Inhibition (Plasmodium falciparum [1]) | Inhibition (Plasmodium falciparum [2]) | Inhibition (HepG2) |
| --- | --- | --- | --- |
| COc1cc(NCC(O)CNc2cc(Cl)nc3ccccc23)nc2ccccc12 (stereo unspecified) | 99% | 99% | 17% |
| COc1ccc(-c2cccc(NC(=O)c3cccc(C#N)c3)c2)cc1CN1CCNCC1.O=C(O)C(F)(F)F | 100% | 15% | 27% |
| COc1ccc(C(=O)Nc2ccc(-c3nc4cc(C)ccc4[nH]3)cc2)cc1OC | 100% | 38% | 70% |
| Nc1nc(N)c2c(ccc3c2ccn3Cc2ccc(Cl)cc2)n1 | 100% | 99% | 100% |
| COc1c(O)cc2oc(-c3ccc(O)cc3)cc(=O)c2c1O [HISPIDULIN] | 96% | 0% | 6% |
| Cc1cc(NC2CCN(CC3CCCCC3)CC2)nc(Nc2ccccc2Cl)n1 | 100% | 31% | 28% |
| Cl.OC(CNCCCCCCNCC(O)c1ccc(Cl)c(Cl)c1)c1ccc(Cl)c(Cl)c1 (stereo unspecified) | 90% | 17% | 99% |
| O=C(Nc1ccc(C(F)(F)F)cc1)NC1CCN(c2ccnc3ccccc23)C1.O=C(O)C(F)(F)F (stereo unspecified) | 100% | 89% | 13% |
| Oc1c(C(Nc2ccccn2)c2ccco2)cc(Cl)c2cccnc12 (stereo unspecified) | 87% | 65% | 41% |
| Cc1cc2cc(/C=C/C(=O)NC3CCC(CCN4CCc5ccc(C#N)cc5CC4)CC3)ccc2[nH]1.Cl (stereo unspecified) | 85% | 49% | 6% |
| N#Cc1cccc(NC(=O)Nc2ccc(CC(=O)N3CCc4cc(Cl)c(N5CCN(C/C=C/c6ccccc6)CC5)cc43)cc2)c1 | 91% | 61% | 0% |
| N#Cc1ccc(N/C(=N\c2ccc(-c3ccccc3)cc2)NCCc2c[nH]c3ccccc23)c(O)c1 | 96% | 75% | 6% |
| CC(C)(C)CNc1noc(-c2sccc2Br)n1 | 82% | 71% | 4% |
| CC(C)(C)NCC(O)COc1ccc(Cl)cc1C1=NNC(=O)CC1.Cl (stereo unspecified) | 96% | 0% | 6% |
| CCCC(C)NC[C@@H](O)[C@H](Cc1ccccc1)NC(=O)c1cc(NCC)cc(N2CCCCS2(=O)=O)c1.Cl (stereo partly specified) | 100% | 98% | 0% |
| CCOc1ccc2c(=NN=Cc3cccc(Cl)c3)cc(C)[nH]c2c1 | 93% | 34% | 0% |
| O=C(O)C(F)(F)F.c1ccc(CCNCc2ccc(-c3ccc(CNc4ccc5ncccc5c4)cc3)cc2)cc1 | 96% | 27% | 36% |
| CCCCc1ccccc1NS(=O)(=O)c1ccc(OC)c(N2CCNCC2)c1.Cl | 91% | 2% | 6% |
| COc1ccc2nccc([C@@H](O)CN3CCC(NC(=O)c4cc5cccnc5[nH]4)CC3)c2c1.Cl | 94% | 6% | 0% |
| COc1cc(Cc2cnc(N)nc2N)ccc1Oc1ccc(N)cc1 | 93% | 0% | 0% |
